Results on 6 compounds are retold here after PubChem BioAssay (NCATS).

Records with an inconclusive call do not appear. Active and inactive are the calls of the source. Unless noted, the call rests on the fitted dose curve; in most records, active means well fitted curve in the direction sought with a large enough effect; inconclusive means small, poorly fitted or top-dose-only effect, or another doubt; inactive means no such curve, though single readings can be large; an effect the other way counts as inactive or inconclusive. Where only a bound is given, the exact number is not on record here.

For assay [1], the target named is Lysosomal acid glucosylceramidase (Homo sapiens) (UniProt P04062). Put plainly: Glucocerebrosidase-p2 (AID 348; in the data active means potency below about 10 µM; further: potency means the concentration at half of the fitted maximal effect). Particulars: purified GBA, blue fluorogenic substrate, 40 min. The procedure, abridged:
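Normal human glucocerebrosidase (0.2 nM) with blue fluorogenic substrate (80 uM final) in citrate/phosphate pH 5.9 with 10mM sodium taurocholate, 0.01% tween-20; 40 min RT, NaOH/glycine stop; fluorescence Ex 365/Em 440; AC50 from a titration from 0.6 nM upwards.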

Assay [2] in a line: AP1 Signaling Pathway (AID 357; active means well fitted curve in either direction with a large enough effect, not every such curve was filed as active;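 further: ME-180 reporter cells stimulated with EGF at its EC50 level; on the % scale 0 is the no-effect control and ±100 the full control effect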). Conditions: ME-180 AP-1-bla reporter, EGF-induced, beta-lactamase ratio, 5 h; at 7.69 µM (top of the series) unless noted. The method in brief: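 Titration-series screen for positive or negative modulators of EC50 EGF-induced signaling in ME-180 cells carrying an AP-1-driven beta-lactamase reporter. After 5 hours at 37 degrees Celsius, CCF4 460nm/530nm emission ratio gave %Activity; AC50 values derived.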

The target in assay [3] is Cytochrome P450 1A2 (Homo sapiens) (UniProt P05177). The experiment in a line: p450-cyp1a2 (AID 410; calls by dose curve; further: potency means the concentration at half of the fitted maximal effect;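 on activity change, negative = inhibition: -100% = full effect of reference inhibitor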). Conditions: recombinant CYP1A2, luciferin-ME demethylation, luminescence; series mostly up to 57 µM. The method in brief:
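20nM CYP1A2, 100uM Luciferin-ME (=Km), 100mM KPO4; cpd 10 min RT; +NADPH regen, 60 min RT; stop/detect 20 min; luminescence. Normalized to furafylline 57 uM = full inhibition.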

A short description of assay [4]: NFAT Signaling Pathway (AID 444; active means well fitted curve in either direction with a large enough effect, not every such curve was filed as active;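 further: carbachol stimulus at about its EC50 of 1 µM final; on the % scale 0 is the no-effect control and ±100 the full control effect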). Particulars: Jurkat NFAT-bla M1, carbachol, beta-lactamase ratio, 5 h; at 7.69 µM (top of the series) unless noted. The procedure, abridged:
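Jurkat cells with NFAT-driven β-lactamase reporter and co-expressed M1 receptor, stimulated with carbachol (final 1 uM, ~EC50), compound titration, 5 h at 37 °C. CCF4 loaded 1 h at RT; 460/530 nm ratio gave %activity and AC50.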

Assay [5] addresses Glucocorticoid receptor (Homo sapiens) (UniProt P04150). Put plainly: GR-GFP Redistribution (AID 450;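 active means compounds whose dose series gives a full or clear partial fitted curve of increased nuclear translocation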; further: potency means the concentration at half of the fitted maximal effect). Conditions: U2OS GR-GFP nuclear translocation, laser cytometry, 2 h.
Assay [6] has the same target. The experiment in a line: GR-EFC Redistribution (AID 451; calls by dose curve; further: potency means the concentration at half of the fitted maximal effect). Particulars: CHO-K1 GR-EFC translocation, beta-gal luminescence, 2 h. The procedure, abridged: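 CHO-K1 cells expressing nuclear EA and GR-ED fragments of b-gal; compounds titrated up to 46 uM final, 2 h at 37 C. GR nuclear translocation read as complemented b-gal luminescence after 1 h RT detection.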
Assay [7] deals with Mitogen-activated protein kinase 10 (Mus musculus) (UniProt Q61831). Put plainly: JNK3 AlphaScreen Assay (AID 530; active means well fitted curve in either direction with a large enough effect, not every such curve was filed as active;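 further: kinase came from lysate of stimulated human HepG2 cells; signal reports phosphorylation of biotinylated GST-cJun 1-79 at Ser73 with 10 µM ATP; on the % scale 0 is the no-effect control and ±100 the full control effect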). Conditions: JNK3 lysate, c-Jun phosphorylation; series mostly up to 57.1 µM. The procedure, abridged:
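HepG2 lysate (IL-1b/TNFa pre-activated) + biotin-GST-cJun 1-79 + anti-pSer73 cJun; cpd titration, 15 min RT; ATP 10 uM start; Tris pH 7.6, MgCl2, DTT, vanadate; beads in EDTA buffer; AlphaScreen.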

Assay [8] has as its target 3',5'-cyclic-AMP phosphodiesterase 4B (Homo sapiens) (UniProt Q07343). The experiment in a line: qHTS Assay for Inhibitors of PDE-IV (AID 607; active means well fitted activation curve with a large enough effect in the main read-out, with a control signal flat, not every such curve was filed as active; further: % of control where 0% means no effect). Particulars: HEK293 ACTOne CNG channel cells, membrane potential fluorescence; series mostly up to 22.9 µM. The procedure, abridged:
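Live HEK293 cells with a modified cyclic nucleotide-gated (CNG) channel report intracellular cAMP via membrane-potential dye fluorescence (ex 535/em 590 nm). Endogenous PDE-IV was targeted. Compounds were tested at up to 22.9 uM final; RO 20-1724 100 uM served as control.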
(qHTS replaces the single test concentration by a dilution series.)

Assay [9] concerns the target Cytochrome P450 3A4 (Homo sapiens) (UniProt P08684). The experiment in a line: qHTS Assay for Activators of Cytochrome P450 3A4 (AID 885). Further: nearly all actives have a fitted effect of over 65% in size. Particulars: recombinant CYP3A4, Luciferin-PPXE luminescence, 60 min; series mostly up to 57.1 µM. The procedure, abridged:
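Using 20nM recombinant human CYP3A4 in potassium phosphate (200mM), substrate Luciferin-PPXE at 25uM, luminescent luciferin detection followed a 60-min RT NADPH reaction; data scaled to 57 uM ketoconazole.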

Assay [10] is described as follows: qHTS Assay for Lipid Storage Modulators (AID 1519; calls by dose curve). Conditions: Drosophila S3 cells, BODIPY lipid droplet/cell ratio, laser cytometry, cells loaded with oleic acid; for activity change, negative = inhibition: at 57.5 µM (top of the series). The procedure, abridged:
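Cells seeded at 5,000 per well were treated with compounds over a concentration series and loaded with oleic acid (400 uM, as added). Lipid droplet fluorescence (488 nm excitation, 500-530 nm channel) was read by laser-scanning cytometry and normalized to 20 uM Triacsin C.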

The target in assay [11] is Dual specificity protein kinase CLK4 (Homo sapiens) (UniProt Q9HAZ1). The experiment in a line: qHTS Assay for Inhibitors of CDC-like Kinase 4 (Kinase-Glo Assay) (AID 1770). Further: on the % scale 0 is the no-effect control and ±100 the full control effect; nearly all actives have a fitted effect of over 65% in size. Particulars: recombinant Clk4, Kinase-Glo ATP depletion luminescence; series mostly up to 66.7 µM. The procedure, abridged:
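Clk4 25 nM, RS peptide 100 uM, ATP 1 uM, pH 7.5 Tris, 10 mM MgCl2, 2.5 mM DTT; 4.5 h RT; ATP depletion read by Kinase-Glo luminescence.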

Assay [12] has the same target. Put plainly: qHTS Assay for Inhibitors of CDC-like Kinase 4 (ADP-Glo Assay) (AID 1771). Further: on the % scale 0 is the no-effect control and ±100 the full control effect; nearly all actives have a fitted effect of over 70% in size. Conditions: recombinant CLK4, ADP-Glo luminescence; series mostly up to 80 µM. The procedure, abridged:
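25 nM Clk4, 100 uM RS peptide, 1 uM ATP (final); 2 mM MgCl2, 0.5 mM EGTA, 2.5 mM DTT, 0.01% Triton X-100; 1 hr RT. ADP-Glo readout: ATP depletion 45 min, conversion/luciferase 30 min, luminescence.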

Assay [13] shares this target. Put plainly: qHTS Assay for Inhibitors of CDC-like Kinase 4 (ADP-FP Assay) (AID 1795).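 Further: recombinant human CLK4 phosphorylating RS repeat peptide at 1 µM ATP; on the % scale 0 is the no-effect control and ±100 the full control effect; nearly all actives have a fitted effect of over 60% in size.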 Conditions: Transcreener ADP fluorescence polarization; series mostly up to 50 µM. The method in brief:
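Kinase activity was followed as ADP output, converted from fluorescence polarization with a calibration curve. Reactions ran one hour at low ATP (1 uM) with RS peptide substrate.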

In assay [14] the target is Ubiquitin carboxyl-terminal hydrolase 1 (Homo sapiens) (UniProt O94782). Put plainly: Inhibitors of USP1/UAF1: Pilot qHTS (AID 504865).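 Further: rhodamine fluorescence freed from ubiquitin-rhodamine substrate followed over time; top concentration of the series differs between compounds; on the % scale 0 is the no-effect control and ±100 the full control effect; nearly all actives have a fitted effect of over 35% in size.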 Conditions: purified USP1/UAF1, Ub-rhodamine cleavage fluorescence; series mostly up to 54.9 µM. The procedure, abridged: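 Enzyme-free wells gave the negative control, while test wells held 1nM USP1/UAF1 preincubated with compound for 15 min at room temperature. Ub-Rho at 150nM final started the reaction, and fluorescence at 480/540 nm was recorded kinetically.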
Ubiquitin carboxyl-terminal hydrolase 1 (Homo sapiens), sequence (O94782 whole entry, looked up): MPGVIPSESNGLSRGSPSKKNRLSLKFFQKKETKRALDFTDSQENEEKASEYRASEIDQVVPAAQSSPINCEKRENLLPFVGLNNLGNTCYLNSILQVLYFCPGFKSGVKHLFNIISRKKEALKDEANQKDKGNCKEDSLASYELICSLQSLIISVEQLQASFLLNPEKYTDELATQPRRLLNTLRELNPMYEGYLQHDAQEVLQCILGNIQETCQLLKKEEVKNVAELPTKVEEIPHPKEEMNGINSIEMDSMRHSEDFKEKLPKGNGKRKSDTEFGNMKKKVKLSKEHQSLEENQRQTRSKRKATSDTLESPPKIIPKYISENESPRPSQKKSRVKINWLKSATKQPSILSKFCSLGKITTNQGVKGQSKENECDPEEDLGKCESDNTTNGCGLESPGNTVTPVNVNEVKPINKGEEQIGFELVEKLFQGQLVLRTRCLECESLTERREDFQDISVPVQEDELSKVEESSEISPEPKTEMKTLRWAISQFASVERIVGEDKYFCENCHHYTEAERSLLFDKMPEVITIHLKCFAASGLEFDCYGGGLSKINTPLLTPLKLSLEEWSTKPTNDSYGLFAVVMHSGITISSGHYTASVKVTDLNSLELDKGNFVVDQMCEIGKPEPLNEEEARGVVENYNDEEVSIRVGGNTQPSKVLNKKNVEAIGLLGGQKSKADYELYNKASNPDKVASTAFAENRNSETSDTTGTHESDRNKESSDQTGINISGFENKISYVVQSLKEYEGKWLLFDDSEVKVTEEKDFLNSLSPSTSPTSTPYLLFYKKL

Assay [15] can be described thus: Primary qHTS for small molecule stabilizers of the endoplasmic reticulum resident proteome: Secreted ER Calcium Modulated Protein (SERCaMP) assay (AID 1508630). Further: on the % scale 0 is the no-effect control and ±100 the full control effect. Particulars: SH-SY5Y GLuc-SERCaMP (Gaussia luciferase released on ER calcium loss) secretion, thapsigargin, luminescence; series mostly up to 38.4 µM. The method in brief:
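The SH-SY5Y reporter protocol was run at 3 concentrations up to 38.3 uM (primary) or 11 concentrations (follow-up): 16 h compound, 100 nM thapsigargin for 4 h, then extracellular luciferase luminescence.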

The nature of assay [16]: Stat Signaling Pathway (AID 446; active means well fitted curve in either direction with a large enough effect, not every such curve was filed as active). Particulars: ME-180 SIE beta-lactamase reporter, IL-6 stimulated, 5 h; at 7.69 µM (top of the series) unless noted. The procedure, abridged:
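Overnight-plated ME-180 cells bearing a STAT Inducible Element beta-lactamase reporter; 5 h co-exposure to compound and 40 pM IL-6; values normalized to 300 pM IL-6 and 125 nM JAK inhibitor controls.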

Assay [17] has as its target Cytochrome P450 2C19 (Homo sapiens) (UniProt P33261). Put plainly: qHTS Assay for Inhibitors and Substrates of Cytochrome P450 2C19 (AID 899). Further: potency means the concentration at half of the fitted maximal effect; nearly all actives have a fitted effect of over 60% in size. Conditions: recombinant CYP2C19, luciferin-H EGE luminescence; series mostly up to 57.1 µM. The procedure, abridged: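 Luminescent read-out of luciferin formed from Luciferin-H EGE (10uM, equal to KM). Enzyme 5nM in 50mM KPO4; compound added, 10 min at 37C, then NADPH regenerating system for 60 min at 37C. Full inhibition defined by 57uM ketoconazole.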

Assay [18] can be described thus: qHTS Assay for Identification of Small Molecule Agonists for Hypoxia Response Element Signaling Pathway (AID 914; active means well fitted activation curve with a large enough effect in the signal ratio, with a control signal flat, not every such curve was filed as active; the % refers to the signal ratio; further: % of control where 0% means no effect). Particulars: ME-180 (cervical carcinoma) HRE-bla reporter, beta-lactamase ratio, CoCl2, 17 h; activation: stronger effect = higher value. The procedure, abridged: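 HRE-bla ME-180 cells with beta-lactamase reporter under hypoxia response element, compounds with EC50 CoCl2 for 17 hours at 37 C. CCF4 substrate, 460nm/530nm emission ratio gave %Activity; AC50 from titration series.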

[19] abbreviates: measured here: cell count channel max response.
Setting [20] is: measured here: lipid channel max response.

3',5'-cyclic-AMP phosphodiesterase 4B (Homo sapiens), sequence (Q07343 whole entry, looked up): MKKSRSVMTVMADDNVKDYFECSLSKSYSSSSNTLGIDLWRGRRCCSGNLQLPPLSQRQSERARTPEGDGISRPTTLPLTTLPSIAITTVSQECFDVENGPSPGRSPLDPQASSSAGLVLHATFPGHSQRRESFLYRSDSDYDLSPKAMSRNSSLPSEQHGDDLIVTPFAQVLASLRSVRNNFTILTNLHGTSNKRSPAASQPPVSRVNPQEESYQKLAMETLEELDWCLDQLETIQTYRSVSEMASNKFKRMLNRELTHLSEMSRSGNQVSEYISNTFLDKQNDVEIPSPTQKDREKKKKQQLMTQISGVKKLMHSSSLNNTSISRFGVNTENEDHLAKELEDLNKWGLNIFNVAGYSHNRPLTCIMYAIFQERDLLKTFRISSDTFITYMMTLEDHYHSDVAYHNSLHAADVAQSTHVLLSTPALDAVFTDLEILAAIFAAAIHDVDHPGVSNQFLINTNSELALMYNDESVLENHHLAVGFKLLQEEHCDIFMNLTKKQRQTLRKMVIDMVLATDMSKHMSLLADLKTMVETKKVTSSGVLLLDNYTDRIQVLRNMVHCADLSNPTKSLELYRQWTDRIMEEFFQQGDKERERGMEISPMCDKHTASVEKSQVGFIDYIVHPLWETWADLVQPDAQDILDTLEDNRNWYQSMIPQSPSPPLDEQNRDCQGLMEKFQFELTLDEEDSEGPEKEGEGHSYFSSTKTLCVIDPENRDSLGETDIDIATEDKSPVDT
Dual specificity protein kinase CLK4 (Homo sapiens), sequence (Q9HAZ1 whole entry, looked up): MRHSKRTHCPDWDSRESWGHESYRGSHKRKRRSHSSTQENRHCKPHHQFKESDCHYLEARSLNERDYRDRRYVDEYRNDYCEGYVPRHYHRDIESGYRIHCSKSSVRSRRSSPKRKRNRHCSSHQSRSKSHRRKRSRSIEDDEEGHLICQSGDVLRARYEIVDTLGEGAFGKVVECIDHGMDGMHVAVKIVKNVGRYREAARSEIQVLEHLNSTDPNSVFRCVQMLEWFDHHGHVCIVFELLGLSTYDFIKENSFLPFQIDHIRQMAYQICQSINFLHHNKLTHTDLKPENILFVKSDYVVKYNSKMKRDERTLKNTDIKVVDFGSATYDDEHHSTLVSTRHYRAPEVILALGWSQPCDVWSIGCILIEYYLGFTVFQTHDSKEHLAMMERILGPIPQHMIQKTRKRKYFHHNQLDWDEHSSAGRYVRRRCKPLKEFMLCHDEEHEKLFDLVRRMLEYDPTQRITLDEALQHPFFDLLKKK
Cytochrome P450 1A2 (Homo sapiens), sequence (P05177 whole entry, looked up): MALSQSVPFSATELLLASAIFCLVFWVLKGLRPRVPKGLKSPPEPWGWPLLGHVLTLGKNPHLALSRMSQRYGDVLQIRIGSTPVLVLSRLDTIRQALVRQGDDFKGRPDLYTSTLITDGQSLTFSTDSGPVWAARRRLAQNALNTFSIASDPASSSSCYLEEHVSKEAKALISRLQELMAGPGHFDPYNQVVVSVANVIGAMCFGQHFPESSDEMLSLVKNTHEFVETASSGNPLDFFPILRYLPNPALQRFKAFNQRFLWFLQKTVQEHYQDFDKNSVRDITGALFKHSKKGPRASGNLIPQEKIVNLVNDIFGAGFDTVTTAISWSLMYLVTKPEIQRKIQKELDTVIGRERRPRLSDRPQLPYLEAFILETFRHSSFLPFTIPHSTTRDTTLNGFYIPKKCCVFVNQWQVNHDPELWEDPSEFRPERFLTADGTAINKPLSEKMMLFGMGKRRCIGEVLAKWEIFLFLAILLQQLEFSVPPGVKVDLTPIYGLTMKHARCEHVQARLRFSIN
Lysosomal acid glucosylceramidase (Homo sapiens), sequence (P04062 whole entry, looked up): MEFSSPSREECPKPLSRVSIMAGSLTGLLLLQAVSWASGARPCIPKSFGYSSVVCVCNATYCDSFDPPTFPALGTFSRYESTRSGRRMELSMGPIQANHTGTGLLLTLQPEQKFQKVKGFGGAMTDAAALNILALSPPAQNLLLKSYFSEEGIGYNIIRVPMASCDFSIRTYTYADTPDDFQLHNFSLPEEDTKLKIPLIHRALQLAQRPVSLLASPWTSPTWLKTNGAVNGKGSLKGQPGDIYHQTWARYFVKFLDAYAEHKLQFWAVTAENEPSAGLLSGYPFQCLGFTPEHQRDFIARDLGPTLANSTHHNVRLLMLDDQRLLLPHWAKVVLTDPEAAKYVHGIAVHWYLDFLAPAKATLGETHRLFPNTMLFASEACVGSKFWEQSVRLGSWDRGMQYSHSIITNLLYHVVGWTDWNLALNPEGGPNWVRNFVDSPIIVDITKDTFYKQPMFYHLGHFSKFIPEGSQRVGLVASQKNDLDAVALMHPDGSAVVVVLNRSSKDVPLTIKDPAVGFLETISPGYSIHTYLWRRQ
Cytochrome P450 3A4 (Homo sapiens), sequence (P08684 whole entry, looked up): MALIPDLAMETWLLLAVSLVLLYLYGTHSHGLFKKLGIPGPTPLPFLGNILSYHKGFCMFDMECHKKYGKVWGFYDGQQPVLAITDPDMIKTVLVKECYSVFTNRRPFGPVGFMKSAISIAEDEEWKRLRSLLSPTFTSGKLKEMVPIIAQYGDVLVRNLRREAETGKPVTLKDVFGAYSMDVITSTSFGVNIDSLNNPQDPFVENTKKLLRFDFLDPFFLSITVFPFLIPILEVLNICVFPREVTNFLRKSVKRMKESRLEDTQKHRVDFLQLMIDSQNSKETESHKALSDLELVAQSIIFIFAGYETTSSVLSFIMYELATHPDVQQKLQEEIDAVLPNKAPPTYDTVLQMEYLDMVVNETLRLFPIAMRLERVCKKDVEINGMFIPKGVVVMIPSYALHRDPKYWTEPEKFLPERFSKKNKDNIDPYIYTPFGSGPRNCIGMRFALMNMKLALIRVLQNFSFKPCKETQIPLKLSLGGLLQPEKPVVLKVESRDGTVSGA
Glucocorticoid receptor (Homo sapiens), sequence (P04150 whole entry, looked up, the tested form may be a part): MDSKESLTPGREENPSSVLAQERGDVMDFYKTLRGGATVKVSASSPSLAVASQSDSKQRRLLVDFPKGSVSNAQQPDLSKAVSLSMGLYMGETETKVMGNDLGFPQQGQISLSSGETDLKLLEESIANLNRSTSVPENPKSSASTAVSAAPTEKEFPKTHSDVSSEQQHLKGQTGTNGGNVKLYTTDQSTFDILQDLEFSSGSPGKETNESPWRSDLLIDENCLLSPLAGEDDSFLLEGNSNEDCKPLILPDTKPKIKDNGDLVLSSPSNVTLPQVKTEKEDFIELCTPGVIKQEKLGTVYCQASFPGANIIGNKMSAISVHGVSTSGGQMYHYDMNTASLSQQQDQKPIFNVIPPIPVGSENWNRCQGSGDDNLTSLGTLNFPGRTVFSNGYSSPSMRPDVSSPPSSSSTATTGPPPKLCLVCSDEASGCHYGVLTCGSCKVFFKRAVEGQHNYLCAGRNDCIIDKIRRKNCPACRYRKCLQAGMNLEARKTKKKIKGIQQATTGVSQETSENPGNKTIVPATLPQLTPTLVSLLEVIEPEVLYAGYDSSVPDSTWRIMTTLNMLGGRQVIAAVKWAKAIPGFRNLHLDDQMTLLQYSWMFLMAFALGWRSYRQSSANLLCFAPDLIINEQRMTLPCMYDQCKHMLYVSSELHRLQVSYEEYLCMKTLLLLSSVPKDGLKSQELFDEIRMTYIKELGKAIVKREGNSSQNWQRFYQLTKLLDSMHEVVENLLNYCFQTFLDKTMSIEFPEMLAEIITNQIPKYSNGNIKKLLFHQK
Cytochrome P450 2C19 (Homo sapiens), sequence (P33261 whole entry, looked up): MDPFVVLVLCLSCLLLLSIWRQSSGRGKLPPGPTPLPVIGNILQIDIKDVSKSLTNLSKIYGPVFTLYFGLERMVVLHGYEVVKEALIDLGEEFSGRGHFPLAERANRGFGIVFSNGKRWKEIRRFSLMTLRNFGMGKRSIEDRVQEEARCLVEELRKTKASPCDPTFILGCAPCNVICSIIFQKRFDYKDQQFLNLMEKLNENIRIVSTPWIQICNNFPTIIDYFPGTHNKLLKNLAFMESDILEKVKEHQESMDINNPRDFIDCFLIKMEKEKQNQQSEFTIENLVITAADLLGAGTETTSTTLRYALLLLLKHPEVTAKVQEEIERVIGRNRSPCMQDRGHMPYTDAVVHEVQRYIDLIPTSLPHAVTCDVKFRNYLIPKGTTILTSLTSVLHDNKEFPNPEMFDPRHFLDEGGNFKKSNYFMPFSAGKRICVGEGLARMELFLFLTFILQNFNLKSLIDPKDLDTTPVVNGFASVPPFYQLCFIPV

`CN1CCN(c2ncc3nc(-c4cc(F)cc(F)c4)c(=O)n(C4CC4)c3n2)CC1`: the Potency in assay [1] is > 11.4 µM (inactive); in [3], 15.8 µM (active); in assay [5], > 9.22 µM (inactive); in assay [6], > 46 µM (inactive). Moreover, the activity change, negative = inhibition in assay [2] is -8.53% (inactive); in assay [4], -23.1% (inactive); in assay [10] it was 1.65% (inactive). Also, the compound was classed as inactive in assay [7]. Further, the Potency result in assay [8], in [9], in assay [11], in assay [12], in assay [13] and in [14] was “inactive” each time. Besides, the Potency result in assay [15] is “inactive”. Further, the results for the max response in assay [10] (setting [19]) and in assay [10] (setting [20]) were 12.3% and 12.5%, respectively.

With `Cc1nc2cncnc2n(Cc2ccccc2)c1=O`, the Potency was > 11.4 µM (inactive) in [1]; 12.6 µM (active) in [3]; > 9.22 µM (inactive) in assay [5]; > 46 µM (inactive) in assay [6]; 0.158 µM (active) in assay [17]. The activity change, negative = inhibition in [2] is -13.3% (inactive); in assay [4], -2.35% (inactive); in [10], 1.73% (inactive). Besides, in [16], the activity, negative = inhibition was -15.3% (inactive). The compound was classed as inactive in [7]. The max response in assay [10] (setting [19]) stood at 12.6%; in assay [10] (setting [20]), 8.3%. Besides, the Potency result in assay [11], in [12], in assay [13], in [14] and in assay [15] was “inactive” each time.

With `Cc1cnc(CNc2ncncc2-c2c(C)noc2C)cn1`, the Potency in assay [1] was > 11.4 µM (inactive); in assay [5], > 46 µM (inactive); in assay [6], > 46 µM (inactive). The activity change, negative = inhibition in [2] was 5.13% (inactive); in assay [4] it was 1.67% (inactive); in assay [10], 5.43% (inactive). In addition, the Potency entry in [3], in [8], in [9], in assay [11], in assay [12] and in assay [13] was “inactive” each time. The Potency entry in assay [14] and in assay [15] was “inactive” in each case. In addition, the activity, negative = inhibition in assay [16] was -8% (inactive). The outcome in [7] was inactive. For the same compound, the figures for the max response in assay [10] (setting [19]) and in [10] (setting [20]) were 31% and 35%, respectively.

`COCCNc1ncnc2ccc(-c3ccc(C(=O)N(C)C)cc3)cc12`: the Potency in [1] was > 11.4 µM (inactive); in assay [5] it was > 46 µM (inactive); in assay [6], > 46 µM (inactive). In addition, the results for the activity change, negative = inhibition in assay [2], in assay [4] and in assay [10] were -7.19% (inactive), 11.8% (inactive) and -0.0247% (inactive), respectively. Besides, the Potency entry in assay [3], in assay [8], in assay [9], in assay [11], in assay [12] and in assay [13] was “inactive” throughout. Further, the Potency entry in [14] and in [15] was “inactive” in each case. In assay [16], the activity, negative = inhibition was 0.699% (inactive). Besides, in [7], the compound was classed as inactive. In addition, the max response came out at 4.77% in assay [10] (setting [19]) and 3.74% in [10] (setting [20]).

Turning to `Cn1c(=O)c(-c2cccs2)nc2cnc(N3CCOCC3)nc21`, the Potency in assay [1] was > 11.4 µM (inactive); in [3], 5.01 µM (active); in assay [5], > 9.22 µM (inactive); in assay [6] it was > 46 µM (inactive). Also, the figures for the activity change, negative = inhibition in assay [2], in assay [4] and in [10] were -14% (inactive), -9.83% (inactive) and 5.09% (inactive), respectively. Further, in assay [16], the activity, negative = inhibition is -4.84% (inactive). Besides, the compound was classed as inactive in assay [7]. Besides, the Potency result in assay [8], in assay [11], in [12], in [13], in [14] and in assay [15] was “inactive” in each case. Further, in assay [18], the activation is 11.8% (inactive). Moreover, the max response was found to be 14.1% in assay [10] (setting [19]) and 16.5% in assay [10] (setting [20]).

Regarding `COc1ncc2nc(C)c(=O)n(C3CC3)c2n1`, the Potency in [1] was > 11.4 µM (inactive); in assay [3] it was 3.98 µM (active); in assay [5] it was > 9.22 µM (inactive); in assay [6] it was > 46 µM (inactive). Further, the activity change, negative = inhibition was -5.11% (inactive) in [2], -4.48% (inactive) in assay [4] and 4.19% (inactive) in assay [10]. Moreover, in [16], the activity, negative = inhibition is -11.2% (inactive). Besides, the result in [7] was inactive. Besides, the Potency entry in assay [8], in assay [9], in assay [11], in [12], in [13] and in [14] was “inactive” each time. The Potency entry in assay [15] is “inactive”. For the same compound, the max response in assay [10] (setting [19]) was 28.7%; in [10] (setting [20]), 29.7%.
